Measured values taken from PubChem BioAssay AID1159580 (chemical genetic matrix, 2015).
Screen size: about 5,500 compounds; about 2,000 (36%) were called active. Another 18% or so got no clear call; they are omitted. No stated cut-off is given here; in the data, active means normalized growth mostly below about 0.91 (no sharp cut-off); inconclusive means no clear call, values can overlap the other calls; inactive means mostly above about 0.92. This is one part of the list.

Assay: chemical genetic growth profiling, strain panel (AID 1159580);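 further: tested at 20 µM; growth read once vehicle control cultures reached saturation at 30 °C; 1 = growth at the plate median or of vehicle wells; lower values mean less growth of the strain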
Settings: S. cerevisiae deletion strains, growth OD

Measured: normalized growth

O=C1Nc2ccccc2/C1=C\c1cccc([N+](=O)[O-])c1
inactive: locus YAR019C, strain CDC15, active compounds read low 0.974 | locus YBL105C, strain PKC1, active compounds read low 0.967 | locus YBR135W, strain CKS1, active compounds read low 0.974 | locus YBR136W, strain MEC1, active compounds read low 0.972 | locus YBR160W, strain CDC28, active compounds read low 0.979 | locus YDL017W, strain CDC7, active compounds read low 0.97 | locus YDL028C, strain MPS1, active compounds read low 0.971 | locus YDL101C, strain DUN1, active compounds read low 0.97 | locus YDL108W, strain KIN28, active compounds read low 0.968 | locus YDL132W, strain cdc53, active compounds read low 0.962 | locus YDL214C, strain PRR2, active compounds read low 0.983 | locus YDR052C, strain DBF4, active compounds read low 0.97 | locus YDR054C, strain cdc34, active compounds read low 0.957 | locus YDR226W, strain ADK1, active compounds read low 0.969 | locus YDR477W, strain SNF1, active compounds read low 0.971 | locus YER123W, strain YCK3, active compounds read low 0.985 | locus YER133W, strain GLC7, active compounds read low 1 | locus YFL009W, strain cdc4, active compounds read low 0.965 | locus YFL029C, strain CAK1, active compounds read low 0.982 | locus YFR003C, strain YPI1, active compounds read low 0.965 | locus YFR019W, strain FAB1, active compounds read low 0.987 | locus YFR028C, strain CDC14, active compounds read low 0.961 | locus YGR040W, strain KSS1, active compounds read low 0.967 | locus YGR052W, strain FMP48, active compounds read low 1.02 | locus YGR092W, strain DBF2, active compounds read low 0.921 | locus YHR030C, strain SLT2, active compounds read low 0.959 | locus YHR079C, strain IRE1, active compounds read low 0.913 | locus YHR082C, strain KSP1, active compounds read low 1.06 | locus YHR205W, strain SCH9, active compounds read low 0.848 | locus YIL147C, strain SLN1, active compounds read low 0.967 | locus YJL095W, strain BCK1, active compounds read low 0.955 | locus YJL128C, strain PBS2, active compounds read low 0.923 | locus YJL157C, strain FAR1, active compounds read low 0.985 | locus YJR016C, strain ILV3, active compounds read low 0.967 | locus YJR066W, strain TOR1 (second series), active compounds read low 0.981 | locus YJR066W, strain TOR1, active compounds read low 1.05 | locus YKL048C, strain ELM1, active compounds read low 0.971 | locus YKL067W, strain YNK1, active compounds read low 0.995 | locus YKL101W, strain HSL1, active compounds read low 0.967 | locus YKL193C, strain SDS22, active compounds read low 0.963 | locus YKL203C, strain TOR2, active compounds read low 1.05 | locus YLR113W, strain HOG1, active compounds read low 0.939 | locus YLR133W, strain CKI1, active compounds read low 0.975 | locus YLR403W, strain SFP1, active compounds read low 0.907 | locus YML070W, strain DAK1, active compounds read low 0.993 | locus YMR001C, strain CDC5, active compounds read low 0.97 | locus YMR205C, strain PFK2 (second series), active compounds read low 0.994 | locus YMR277W, strain FCP1, active compounds read low 0.969 | locus YNL006W, strain LST8, active compounds read low 0.979 | locus YNL020C, strain ARK1, active compounds read low 0.959 | locus YNL161W, strain CBK1, active compounds read low 0.965 | locus YNL183C, strain NPR1, active compounds read low 1.05 | locus YNL207W, strain RIO2, active compounds read low 0.963 | locus YNL222W, strain SSU72, active compounds read low 0.986 | locus YNL307C, strain MCK1 (second series), active compounds read low 0.957 | locus YOL078W, strain AVO1, active compounds read low 0.966 | locus YOL136C, strain PFK27, active compounds read low 0.985 | locus YOR061W, strain CKA2, active compounds read low 0.991 | locus YOR119C, strain RIO1, active compounds read low 1.07 | locus YOR231W, strain MKK1, active compounds read low 1.04 | locus YOR329C, strain SCD5, active compounds read low 0.973 | locus YPL031C, strain PHO85, active compounds read low 0.972 | locus YPL153C, strain RAD53, active compounds read low 0.992 | locus YPL204W, strain HRR25, active compounds read low 0.968 | locus YPL209C, strain IPL1, active compounds read low 0.974 | locus YPL256C, strain CLN2, active compounds read low 0.954 | locus YPR025C, strain CCL1, active compounds read low 0.978 | locus YPR106W, strain ISR1, active compounds read low 0.973 | locus YPR111W, strain DBF20, active compounds read low 0.966 | strain NNK1, active compounds read low 0.967 | strain TSCII, active compounds read low 0.963
